According to PubChem BioAssay AID1159580 (chemical genetic matrix, 2015):
Where “and” joins values, the source holds several entries; their conditions need not be identical. Equal values may be shown once. The campaign covered roughly 5,500 compounds. About 2,000 (36%) were called active. About 18% were inconclusive and are not listed. No stated cut-off is given here; in the data, active means normalized growth mostly below about 0.91 (no sharp cut-off); inconclusive means no clear call, values can overlap the other calls; inactive means mostly above about 0.92. Some of the results follow.

Test: chemical genetic growth profiling, strain panel (AID 1159580);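 further: tested at 20 µM; growth read once vehicle control cultures reached saturation at 30 °C; 1 = growth at the plate median or of vehicle wells; lower values mean less growth of the strain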
Conditions: growth OD

Measured: normalized growth

CCN(CC)CCNC(=O)c1cc(S(C)(=O)=O)ccc1OC
inactive: S. cerevisiae deletion strains, locus YJR066W, strain TOR1, active compounds read low 0.947 | S. cerevisiae deletion strains, locus YJR075W, strain HOC1, active compounds read low 1.03 and 0.995 | S. cerevisiae deletion strains, locus YKL009W, strain mrt4, active compounds read low 1.02 | S. cerevisiae deletion strains, locus YKL068W, active compounds read low 1.01 | S. cerevisiae deletion strains, locus YKL085W, strain MDH1 (second series), active compounds read low 1.02 | S. cerevisiae deletion strains, locus YKL085W, strain MDH1, active compounds read low 1.02 | S. cerevisiae deletion strains, locus YKL160W, strain elf1, active compounds read low 0.944 | S. cerevisiae deletion strains, locus YKL190W, strain CNB1, active compounds read low 1.01 | S. cerevisiae deletion strains, locus YKR001C, strain vps1, active compounds read low 1.01 | S. cerevisiae deletion strains, locus YKR026C, strain gcn3, active compounds read low 0.979 | S. cerevisiae deletion strains, locus YKR091W, strain srl3, active compounds read low 0.962 | S. cerevisiae deletion strains, locus YLL001W, strain dnm1, active compounds read low 0.94 | S. cerevisiae deletion strains, locus YLL026W, active compounds read low 0.975 | S. cerevisiae deletion strains, locus YLL041C, strain sdh2, active compounds read low 0.972 | S. cerevisiae deletion strains, locus YLR027C, strain aat2, active compounds read low 0.963 | S. cerevisiae deletion strains, locus YLR039C, strain RIC1, active compounds read low 1.03 | S. cerevisiae deletion strains, locus YLR058C, strain SHM2, active compounds read low 1.01 | S. cerevisiae deletion strains, locus YLR102C, strain apc9, active compounds read low 1.01 | S. cerevisiae deletion strains, locus YLR113W, strain HOG1, active compounds read low 0.984 | S. cerevisiae deletion strains, locus YLR221C, strain rsa3, active compounds read low 0.948 | S. cerevisiae deletion strains, locus YLR258W, strain gsy2, active compounds read low 0.981 | S. cerevisiae deletion strains, locus YLR262C, strain YPT6 (second series), active compounds read low 0.976 | S. cerevisiae deletion strains, locus YLR262C, strain YPT6, active compounds read low 1.06 | S. cerevisiae deletion strains, locus YLR268W, strain sec22, active compounds read low 1.02 | S. cerevisiae deletion strains, locus YLR320W, strain mms22, active compounds read low 0.941 | S. cerevisiae deletion strains, locus YLR330W, strain CHS5, active compounds read low 1.01 | S. cerevisiae deletion strains, locus YLR342W, strain FKS1 (second series), active compounds read low 1.02 | S. cerevisiae deletion strains, locus YLR342W, strain FKS1, active compounds read low 0.963 | S. cerevisiae deletion strains, locus YLR357W, strain rsc2, active compounds read low 0.927 | S. cerevisiae deletion strains, locus YLR370C, strain arc18, active compounds read low 0.969 | S. cerevisiae deletion strains, locus YLR371W, strain rom2, active compounds read low 1.01 | S. cerevisiae deletion strains, locus YLR384C, strain iki3, active compounds read low 0.971 | S. cerevisiae deletion strains, locus YLR418C, strain cdc73, active compounds read low 1.04 | S. cerevisiae deletion strains, locus YML016C, strain PPZ1, active compounds read low 1.01 | S. cerevisiae deletion strains, locus YML032C, strain rad52, active compounds read low 1.01 | S. cerevisiae deletion strains, locus YML120C, strain ndi1, active compounds read low 0.944 | S. cerevisiae deletion strains, locus YML124C, strain tub3, active compounds read low 1.01 | S. cerevisiae deletion strains, locus YMR058W, strain fet3, active compounds read low 0.969 | S. cerevisiae deletion strains, locus YMR078C, strain ctf18, active compounds read low 1.01 | S. cerevisiae deletion strains, locus YMR125W, strain sto1, active compounds read low 0.963 | S. cerevisiae deletion strains, locus YMR129W, active compounds read low 0.974 | S. cerevisiae deletion strains, locus YMR205C, strain PFK2, active compounds read low 0.941 | S. cerevisiae deletion strains, locus YMR223W, strain ubp8, active compounds read low 1.03 | S. cerevisiae deletion strains, locus YMR231W, strain pep5, active compounds read low 0.973 | S. cerevisiae deletion strains, locus YMR263W, strain SAP30, active compounds read low 1 | S. cerevisiae deletion strains, locus YMR307W, strain GAS1, active compounds read low 1.06 and 0.987 | S. cerevisiae deletion strains, locus YNL067W, strain RPL9B, active compounds read low 1 | S. cerevisiae deletion strains, locus YNL071W, strain lat1, active compounds read low 0.975 | S. cerevisiae deletion strains, locus YNL128W, strain TEP1, active compounds read low 1.02 | S. cerevisiae deletion strains, locus YNL153C, strain GIM3, active compounds read low 1.02 | S. cerevisiae deletion strains, locus YNL175C, strain NOP13, active compounds read low 1.01 | S. cerevisiae deletion strains, locus YNL183C, strain NPR1, active compounds read low 0.921 | S. cerevisiae deletion strains, locus YNL197C, strain WHI3, active compounds read low 1.03 | S. cerevisiae deletion strains, locus YNL209W, strain ssb2, active compounds read low 0.972 | S. cerevisiae deletion strains, locus YNL224C, strain SQS1, active compounds read low 1 | S. cerevisiae deletion strains, locus YNL233W, strain BNI4, active compounds read low 1 | S. cerevisiae deletion strains, locus YNL248C, strain rpa49, active compounds read low 0.971 | S. cerevisiae deletion strains, locus YNL250W, strain rad50, active compounds read low 1.04 | S. cerevisiae deletion strains, locus YNL271C, strain bni1, active compounds read low 1 | S. cerevisiae deletion strains, locus YNL298W, strain CLA4, active compounds read low 1.01 | S. cerevisiae deletion strains, locus YNL307C, strain MCK1, active compounds read low 1.02 | S. cerevisiae deletion strains, locus YNL322C, strain KRE1 (second series), active compounds read low 0.956 | S. cerevisiae deletion strains, locus YNL322C, strain KRE1, active compounds read low 0.961 | S. cerevisiae deletion strains, locus YNR049C, strain mso1, active compounds read low 0.96 | S. cerevisiae deletion strains, locus YNR052C, strain pop2, active compounds read low 1.01 | S. cerevisiae deletion strains, locus YOL006C, strain TOP1, active compounds read low 1.01 | S. cerevisiae deletion strains, locus YOL012C, strain htz1 0.994 | S. cerevisiae deletion strains, locus YOL147C, strain pex11, active compounds read low 1.01 | S. cerevisiae deletion strains, locus YOR001W, strain rrp6, active compounds read low 0.968 | S. cerevisiae deletion strains, locus YOR061W, strain CKA2, active compounds read low 1.01 | S. cerevisiae deletion strains, locus YOR069W, strain VPS5, active compounds read low 1.01 | S. cerevisiae deletion strains, locus YOR070C, strain gyp1, active compounds read low 0.98 | S. cerevisiae deletion strains, locus YOR080W, strain dia2, active compounds read low 0.959 | S. cerevisiae deletion strains, locus YOR083W, strain WHI5 (second series), active compounds read low 1 | S. cerevisiae deletion strains, locus YOR083W, strain WHI5, active compounds read low 0.94 | S. cerevisiae deletion strains, locus YOR106W, strain vam3, active compounds read low 0.939 | S. cerevisiae deletion strains, locus YOR136W, strain idh2, active compounds read low 1.01 | S. cerevisiae deletion strains, locus YOR144C, strain elg1, active compounds read low 1.01 | S. cerevisiae deletion strains, locus YOR184W, strain ser1, active compounds read low 1.01 | S. cerevisiae deletion strains, locus YOR231W, strain MKK1, active compounds read low 0.978 | S. cerevisiae deletion strains, locus YOR265W, strain rbl2, active compounds read low 0.979 | S. cerevisiae deletion strains, locus YOR270C, strain vph1, active compounds read low 0.933 | S. cerevisiae deletion strains, locus YOR290C, strain snf2, active compounds read low 0.928 | S. cerevisiae deletion strains, locus YOR316C, strain cot1, active compounds read low 1.01 | S. cerevisiae deletion strains, locus YPL051W, strain arl3, active compounds read low 1 | S. cerevisiae deletion strains, locus YPL055C, strain LGE1, active compounds read low 0.983 and 0.98 | S. cerevisiae deletion strains, locus YPL078C, strain atp4, active compounds read low 0.962 | S. cerevisiae deletion strains, locus YPL106C, strain sse1, active compounds read low 0.931 | S. cerevisiae deletion strains, locus YPL240C, strain hsp82, active compounds read low 0.988 | S. cerevisiae deletion strains, locus YPL256C, strain CLN2, active compounds read low 0.981 | S. cerevisiae deletion strains, locus YPR119W, strain clb2, active compounds read low 1 | S. cerevisiae deletion strains, locus YPR141C, strain kar3, active compounds read low 1.01 | S. cerevisiae deletion strains, locus YPR163C, strain tif3, active compounds read low 1.01 | S. cerevisiae deletion strains, locus YPR167C, strain met16, active compounds read low 1.01 | S. cerevisiae deletion strains, strain wtn01, active compounds read low 1.01 | S. cerevisiae strains, strain wild type, active compounds read low 1.01
